From PubChem
TWEAK Fn14 block = inhibitors of TWEAK-Fn14 signaling, primary screen, luciferase reporter cells, uHTS | actives 2% (n = 360,000) | inhibition, % at 10 µM | TWEAK-stimulated Fn14 reporter cells, luciferase luminescence, 8 h; in the data active = inhibition above about 50%
EWS-Fli block = EWS/Fli-driven NR0B1 reporter inhibitors, primary screen, A673 cells, NR0B1 luciferase, luminescence, MLPCN library; viability-normalised; inhibition, % at 12.6 µM; actives 0.67% (n = 350,000);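 active = mean inhibition of at least 50% after viability correction, with every replicate also passing that limit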;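 also: firefly luciferase signal divided by Alamar Blue viability fluorescence both relative to DMSO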
LGR2 antag = inhibitors of bursicon-induced LGR2 CRE-luciferase signal, primary screen, cell-based, HEK293, CRE-luciferase reporter, bursicon stimulation; Drosophila bursicon receptor LGR2 (rickets); bursicon-stimulated, 4 h; inhibition, % at 9.99 µM; actives 0.35% (n = 380,000); AID 720647, 2013;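 active = drop in luminescence signal, shown as inhibition above about 50% in the replicate tests, limit read from the data, passing the limit was not always enough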;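 also: agonist challenge used bursicon conditioned medium at about half maximal strength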
LMP1 NFkB inh = EBV LMP1-driven NF-kappaB luciferase reporter inhibitors, primary screen, cell-based, luminescence, single point | actives 0.69% (n = 350,000) | AID 504558, 2011 | LMP1-induced NF-kappaB luciferase reporter cells | inhibition, % at 12.5 µM; in the data active = inhibition above about 41%
TROY signal inh = inhibitors of TROY-driven NF-kB signaling, primary screen, Q293 LMP1-TROYcd cells, NF-kB luciferase, uHTS; Q293 LMP1-TROYcd NF-kB luciferase reporter, 4 h; inhibition, % at 10 µM; actives 0.98% (n = 360,000);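 active = compounds whose plate-normalised and pattern-corrected inhibition of the luciferase reporter signal at the single screening dose is 50% or more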
Numbers stand for hits. The list is not random: actives were taken first. Their share in the collection is about 2.6%.

Screening COc1ccc(CN(C)C[C@H]2OCCCC[C@@H](C)Oc3ccc(NC(=O)Nc4ccc(C(F)(F)F)cc4)cc3C(=O)N([C@H](C)CO)C[C@@H]2C)cc1 returned EWS-Fli block inactive.
Cc1c(C(=O)NCc2ccc(C(C)C)cc2)sc(=O)n1Cc1ccc(S(=O)(=O)N(C)C)cc1 was read as TWEAK Fn14 block 64, EWS-Fli block inactive, LGR2 antag inactive and TROY signal inh inactive.
Screening COCC(=O)N1C[C@@H](C)[C@H](OC)CN(C)C(=O)c2ccc(NC(=O)Nc3cccc(F)c3)cc2OC[C@H]1C returned EWS-Fli block inactive and LGR2 antag inactive.
For O=C(Nc1ccc(F)cc1)N1CCCCN2[C@H](CO)[C@@H](c3ccc(C#Cc4ccccc4)cc3)[C@H]2C1 the results were EWS-Fli block inactive and LGR2 antag inactive.
For CCOC(=O)N1CCN(C(=O)c2ccc3c(c2)sc2nc(-c4ccccc4)cn23)CC1 the results were TWEAK Fn14 block inactive, LMP1 NFkB inh inactive and TROY signal inh 58.6.
O=C(/C=C/c1ccc(OCCCF)cc1)Nc1ccnc(-c2cccnc2)n1 was read as TWEAK Fn14 block inactive, EWS-Fli block inactive, LMP1 NFkB inh inactive and TROY signal inh 52.
Screening O=C(O)c1ncc(-c2ccccc2)cn1 returned TWEAK Fn14 block inactive, LMP1 NFkB inh inactive and TROY signal inh inactive.
Screening Cc1ccc(C(=O)Nc2ccc3ccccc3c2)cc1 returned TWEAK Fn14 block 87, EWS-Fli block inconclusive, LMP1 NFkB inh inactive and TROY signal inh 54.
For COc1ccc(-n2cccc2/C=C2/NC(=O)N(c3cccc(Cl)c3)C2=O)cc1 the results were TWEAK Fn14 block 56.3, EWS-Fli block inactive, LMP1 NFkB inh inactive and TROY signal inh 76.1.
Cc1sc(NC(=O)c2ccco2)c(C(c2ccncc2)N2CCOCC2)c1C (configuration not stated) was read as TWEAK Fn14 block inactive, LMP1 NFkB inh inactive and TROY signal inh inactive.
Cc1cc(C(=O)CSc2ccc(F)cc2)cc(C)c1O was read as TWEAK Fn14 block inactive, EWS-Fli block inactive, LGR2 antag inactive, LMP1 NFkB inh inactive and TROY signal inh inactive.
`CC(=O)N(C)C[C@@H]1Oc2ncc(C#Cc3ccccc3F)cc2C(=O)N([C@H](C)CO)C[C@H]1C` gave EWS-Fli block inactive and LGR2 antag inactive.
`CNC(=S)N/N=C1\C(=O)c2cccc3cccc1c23` gave TWEAK Fn14 block 96.9, LMP1 NFkB inh inactive and TROY signal inh inactive.
`C[C@H](CO)N1C[C@H](C)[C@H](CN(C)CC2CCCCC2)Oc2ccc(NC(=O)Nc3ccccc3)cc2CC1=O` gave EWS-Fli block inactive and LGR2 antag inactive.
For CN(C)C(=S)Nc1ccc(N2CCOCC2)cc1 the results were TWEAK Fn14 block inactive, EWS-Fli block inactive, LGR2 antag inactive, LMP1 NFkB inh inactive and TROY signal inh inactive.
Screening C[C@H]1CCCCO[C@H](CN(C)C(=O)Nc2ccccc2)[C@@H](C)CN([C@@H](C)CO)C(=O)c2cc(NS(=O)(=O)c3cn(C)cn3)ccc2O1 returned EWS-Fli block inactive and LGR2 antag inactive.
Screening CNC(=O)C[C@@H]1CC[C@H]2[C@H](COc3ccc(NC(=O)NCc4ccccc4)cc3C(=O)N2C)O1 returned EWS-Fli block inactive and LGR2 antag inactive.
For O=C(CCl)c1ccc2c(c1)CCN2C(=O)C1CCCCC1 the results were TWEAK Fn14 block inactive, EWS-Fli block inactive, LGR2 antag inactive, LMP1 NFkB inh inactive and TROY signal inh 53.
Screening CNC(=O)C[C@H]1CC[C@@H]2[C@@H](COc3ccc(NC(=O)Nc4cccc(F)c4)cc3C(=O)N2C)O1 returned EWS-Fli block inactive and LGR2 antag inactive.
C=C[C@]1(C)C=C2CC[C@H]3[C@@](C)(CCC[C@@]3(C)C(=O)O)[C@@H]2CC1 was read as TWEAK Fn14 block inactive, LMP1 NFkB inh inactive and TROY signal inh inactive.
For CN1C2CCC1/C(=C\c1ccccc1F)C(=O)/C2=C/c1ccccc1F the results were TWEAK Fn14 block 83.4, LGR2 antag inactive, LMP1 NFkB inh inactive and TROY signal inh inactive.
`CC(C)NC(=O)Nc1ccc2c(c1)C(=O)N(C)[C@@H]1CC[C@@H](CC(=O)NCc3ccc(F)cc3)O[C@H]1CO2` gave EWS-Fli block inactive and LGR2 antag inactive.
Screening N/C(=N/OC(=O)c1ccccc1Cl)c1nonc1N returned TWEAK Fn14 block inactive, EWS-Fli block inactive, LGR2 antag inactive, LMP1 NFkB inh inactive and TROY signal inh inactive.
For N#C[C@@H]1N[C@H](CO)[C@H]1c1ccc(C2=CCCC2)cc1 the results were EWS-Fli block inactive and LGR2 antag inactive.
`COc1ccc(NC(=O)N(C)C[C@@H]2Oc3ncc(C#Cc4ccc(C(F)(F)F)cc4)cc3C(=O)N([C@H](C)CO)C[C@@H]2C)cc1` gave EWS-Fli block inactive and LGR2 antag inactive.
`COc1ccc(CNC(=O)COC(=O)[C@@H]2CCCN2C(=O)c2cccs2)cc1` gave TWEAK Fn14 block inactive, EWS-Fli block inactive, LGR2 antag inactive, LMP1 NFkB inh 45 and TROY signal inh inactive.
For O=C(Nc1ccc(N2CCN(C(=O)c3ccc(Cl)cc3)CC2)cc1)c1ccc([N+](=O)[O-])o1 the results were TWEAK Fn14 block inactive, EWS-Fli block 66.7, LGR2 antag inactive, LMP1 NFkB inh inactive and TROY signal inh inactive.
CCOC(=O)c1sc2ccccc2c1NC(=O)c1coc2ccccc2c1=O was read as TWEAK Fn14 block 57, LGR2 antag inactive, LMP1 NFkB inh inactive and TROY signal inh inactive.
For N#C/C(=C\c1cc2ccccc2nc1N1CCOCC1)C(=O)Nc1ccc(N2CCOCC2)cc1 the results were TWEAK Fn14 block inactive, EWS-Fli block inactive, LGR2 antag inactive, LMP1 NFkB inh inactive and TROY signal inh 57.7.
Screening Cc1ccc(Cl)cc1N1CCN(C(=O)CSc2nnc3n2C(C)(C)Cc2ccccc2-3)CC1 returned TWEAK Fn14 block 95.9, LMP1 NFkB inh inactive and TROY signal inh 72.4.
For CC(=O)c1ccc(NC(=O)CN2CCOCC2)cc1 the results were TWEAK Fn14 block 110, EWS-Fli block inactive, LGR2 antag inactive, LMP1 NFkB inh inactive and TROY signal inh inactive.
COc1ccc2oc(=Nc3ccccc3)c(-c3nc4ccccc4[nH]3)cc2c1 was read as TWEAK Fn14 block 56.4, LGR2 antag inactive, LMP1 NFkB inh inactive and TROY signal inh inactive.
Screening O=C(C[C@H]1C[C@H](C(=O)N2CCCCC2)[C@@]2(CCc3ccccc3)c3[nH]c4ccc(Cl)cc4c3CCN2C1=O)NCCCn1ccnc1 returned TWEAK Fn14 block inactive, EWS-Fli block inactive, LGR2 antag inactive, LMP1 NFkB inh inactive and TROY signal inh 55.4.
`CCCNC(=O)C[C@@H]1CC[C@@H]2[C@H](COC[C@H](O)CN2C(=O)CC)O1` gave LGR2 antag inactive.
For O=S(=O)(Nc1cccc2cccnc12)c1ccccc1 the results were TWEAK Fn14 block 101, EWS-Fli block 70, LGR2 antag inactive, LMP1 NFkB inh inactive and TROY signal inh inactive.
